Measured values: the supplement of paper PMC3545927
This is one part of the list. How many sequences the whole screen found active is unknown.

Biological target: furin, P09958
Assay: furin cleavage Z-score vs untreated control; higher = more cleavage, active = 3.5 or more, inactive = 1 or less, 8 variable residues between constant flanks
Method: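 Multiplexed peptide-cDNA fusion cleavage assay. 8-mer variable peptides flanked by constant Cys-Ala (N-term) and Ala-Gly-Asn-Ala-Ser-Ala-Ser-Ala (C-term) and conjugated to a cDNA oligonucleotide were bead-immobilised via the N-terminus. They were treated with purified furin at a 1:10 enzyme:substrate ratio in 50 mM HEPES pH 7.5, 1 mM CaCl2, 100 mM NaCl for 7.5, 15 or 30 min. Released cDNA was counted by next-generation sequencing, and log counts versus no-furin controls were lowess-adjusted and converted to robust Z-scores.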

Sequence of furin, P09958 (P09958 whole entry): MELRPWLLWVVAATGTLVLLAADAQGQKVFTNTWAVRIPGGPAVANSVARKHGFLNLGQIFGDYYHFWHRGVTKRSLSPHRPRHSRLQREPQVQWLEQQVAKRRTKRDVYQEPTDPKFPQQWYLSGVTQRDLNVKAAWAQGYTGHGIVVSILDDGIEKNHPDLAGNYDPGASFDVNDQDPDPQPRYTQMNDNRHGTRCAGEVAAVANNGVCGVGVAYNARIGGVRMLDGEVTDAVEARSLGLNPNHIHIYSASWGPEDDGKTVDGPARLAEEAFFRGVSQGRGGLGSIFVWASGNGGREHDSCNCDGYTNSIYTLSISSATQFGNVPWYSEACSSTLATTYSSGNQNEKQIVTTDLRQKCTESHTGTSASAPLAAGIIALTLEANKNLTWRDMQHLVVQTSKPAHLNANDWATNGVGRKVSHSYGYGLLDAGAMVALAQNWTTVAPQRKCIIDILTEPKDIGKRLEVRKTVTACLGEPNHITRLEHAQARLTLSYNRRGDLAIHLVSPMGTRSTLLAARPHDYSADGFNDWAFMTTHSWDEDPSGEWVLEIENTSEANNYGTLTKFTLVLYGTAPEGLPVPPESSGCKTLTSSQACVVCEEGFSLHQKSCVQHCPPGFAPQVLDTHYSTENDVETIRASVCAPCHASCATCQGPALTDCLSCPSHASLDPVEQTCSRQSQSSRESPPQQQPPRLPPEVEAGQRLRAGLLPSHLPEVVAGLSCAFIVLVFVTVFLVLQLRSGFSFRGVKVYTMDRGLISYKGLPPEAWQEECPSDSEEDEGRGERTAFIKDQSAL

| Sequence | furin cleavage Z-score (7.5 min) | furin cleavage Z-score (15 min) | furin cleavage Z-score (30 min) |
| --- | --- | --- | --- |
| CARGLDVSVIAGNASASA [HC870] | 1.35 | -0.274 (inactive) | -0.641 (inactive) |
| CAAPGERPSGAGNASASA [HC912] | -0.474 (inactive) | 0.136 (inactive) | -0.967 (inactive) |
| CANLVYSTTSAGNASASA [HC1388] | 1.17 | -0.567 (inactive) | 1.86 |
| CATTPCSFSWAGNASASA [HC1887] | -1.16 (inactive) | -1.65 (inactive) | 0.982 (inactive) |
| CAKVPAAYAAAGNASASA [HC780] | 0.0632 (inactive) | -0.0412 (inactive) | -3.37 (inactive) |
| CARARRDDPHAGNASASA [FS-2888] | 5.71 (active) | 7.99 (active) | 5.78 (active) |
| CARARRTTIYAGNASASA [FS-3151] | -0.153 (inactive) | 1.46 | 4.35 (active) |
| CALTKRLKRHAGNASASA [FS-689] | 12.6 (active) | 12.3 (active) | 9.95 (active) |
| CARARRTLGHAGNASASA [FS-1684] | 6.43 (active) | 8.11 (active) | 7.53 (active) |
| CAYTTGPCTPAGNASASA [HC1193] | -1.22 (inactive) | 0.109 (inactive) | -1.36 (inactive) |
| CALSPGALVVAGNASASA [HC1104] | -0.255 (inactive) | 1.25 | 0.572 (inactive) |
| CAVVCNSMSYAGNASASA [HC98] | -1.2 (inactive) | 0.223 (inactive) | -0.488 (inactive) |
| CAEGVFTGLTAGNASASA [HC940] | -0.801 (inactive) | 0.108 (inactive) | -0.239 (inactive) |
| CAEGVTSTWVAGNASASA [HC2176] | 0.155 (inactive) | -0.512 (inactive) | 0.24 (inactive) |
| CAGPVIQMYTAGNASASA [HC708] | -1.34 (inactive) | -0.0874 (inactive) | 0.0794 (inactive) |
| CAEAKRGSSSAGNASASA [FS-2476] | -2.29 (inactive) | -0.0771 (inactive) | 0.074 (inactive) |
| CARARRTKRHAGNASASA [FS-1255] | 11.2 (active) | 11.8 (active) | 8.26 (active) |
| CARKQRKKKAAGNASASA [FS-1262] | 0.332 (inactive) | 1.6 | 1.96 |
| CAFSQRRKRRAGNASASA [FS-775] | 6.61 (active) | 5.92 (active) | 6.42 (active) |
| CARSQPRGRRAGNASASA [HC188] | 4.16 (active) | 5.3 (active) | 4.87 (active) |
| CARSQRRKKAAGNASASA [FS-865] | 4.39 (active) | 4.99 (active) | 5.15 (active) |
| CALRKRRKRKAGNASASA [FS-1030] | 10.7 (active) | 11.4 (active) | 9.12 (active) |
| CAYTNVDQDLAGNASASA [HC711] | -0.889 (inactive) | -0.433 (inactive) | -0.26 (inactive) |

| Sequence | furin cleavage Z-score (7.5 min) | furin cleavage Z-score (15 min) | furin cleavage Z-score (30 min) |
| --- | --- | --- | --- |
| CALTVPASAYAGNASASA [HC253] | 0.273 (inactive) | -0.258 (inactive) | 0.0356 (inactive) |
| CAGPRRPMRPAGNASASA [FS-785] | 0.568 (inactive) | -0.102 (inactive) | -1.31 (inactive) |
| CACGDIINGLAGNASASA [HC657] | -0.652 (inactive) | -0.156 (inactive) | 0.306 (inactive) |
| CAENDTDVFVAGNASASA [HC426] | -0.537 (inactive) | 0.514 (inactive) | -0.867 (inactive) |
| CALRFRRKRRAGNASASA [FS-826] | 11.4 (active) | 12.4 (active) | 10.4 (active) |
| CACRKRRKRCAGNASASA [FS-17] | 4.55 (active) | 0.934 (inactive) | 1.07 |
| CAAPPRRKRRAGNASASA [FS-976] | 7.74 (active) | 7.56 (active) | 5.8 (active) |
| CARCQRDAMCAGNASASA [FS-2651] | -1.14 (inactive) | 0.877 (inactive) | 1.14 |
| CAEMPRDRRRAGNASASA [FS-325] | -1.37 (inactive) | -0.519 (inactive) | -0.0256 (inactive) |
| CALREEVSFRAGNASASA [HC1231] | -0.828 (inactive) | -0.657 (inactive) | -0.791 (inactive) |
| CALRFCALARAGNASASA [HC620] | 1.83 | 0.507 (inactive) | -0.572 (inactive) |
| CAVRNRRKRKAGNASASA [FS-1434] | 8.59 (active) | 9.19 (active) | 8.05 (active) |
| CAGRSEFKRCAGNASASA [FS-1331] | -0.855 (inactive) | -0.736 (inactive) | -0.471 (inactive) |
| CATGCVVIVGAGNASASA [HC999] | 0.288 (inactive) | -0.105 (inactive) | 1.66 |
| CATTPCCGSWAGNASASA [HC74] | -2.07 (inactive) | -0.069 (inactive) | -1.52 (inactive) |
| CAEFTLLTRIAGNASASA [FS-988] | -0.861 (inactive) | -1.86 (inactive) | 0.256 (inactive) |
| CALRFRRKRKAGNASASA [FS-825] | 9.84 (active) | 11 (active) | 8.47 (active) |
| CALIFCHSKKAGNASASA [HC856] | -0.592 (inactive) | -0.736 (inactive) | -0.784 (inactive) |
| CAMEEMSQHLAGNASASA [HC8] | 1.27 | 1.33 | 0.916 (inactive) |
| CAAAIREKRAAGNASASA [FS-153] | 10.5 (active) | 11.2 (active) | 8.65 (active) |
| CALADREKRAAGNASASA [FS-683] | 5.37 (active) | 7.31 (active) | 4.83 (active) |
| CALASHPKRAAGNASASA [FS-1355] | -0.0202 (inactive) | 0.46 (inactive) | -0.107 (inactive) |
| CAAAILRRHVAGNASASA [HC1110] | -1.81 (inactive) | 1.42 | 1.16 |
